The values below come from the supplement of paper PMC10127200.

Holding throughout (assay): Euclidean distance of Cell Painting phenotypic profile (signed KS, 77 features) to DMSO centroid (dimensionless distance); higher = stronger phenotypic change vs DMSO (phenoactivity)
Details in all cases: 48 h; 5 or 10 uM (library dependent)

One assay relates to 786-O. Put shortly: (§1)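 Phenoactivity is computed as Euclidean distance to the median vehicle profile. The profiles, drawn from 77 Harmony features scored as signed Kolmogorov-Smirnov statistics versus same-plate vehicle wells, were corrected for plate position, correlation-weighted and replicate-averaged at the top dose. Stained cells were imaged confocally at 20X (9 fields/well) after 48 h with library compounds at 10 or 5 uM, 0.1% DMSO final, in five cancer lines and a healthy fibroblast line.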

Another assay has as its system A549. Put shortly:
as §1

In the next assay the test system is DU145. Put shortly:
as §1

A further assay relates to FB. Put shortly: as §1
In another assay the test system is HEPG2. Summed up: as §1
The test system of another assay is OVCAR4. Summed up: as §1

Where a name gives a salt, the structure may show the parent alone.

For the molecule `C[C@@H]1O[C@@H](O[C@H]2C[C@@H](O)[C@]3(CO)[C@H]4[C@H](O)C[C@]5(C)[C@@H](C6=CC(=O)OC6)CC[C@]5(O)[C@@H]4CC[C@]3(O)C2)[C@H](O)[C@H](O)[C@H]1O` [Ouabain], the Euclidean distance with 786-O stood at 6.72; in the assay with A549, 6.03; in the assay with DU145, 6.56; in the assay on FB, 4.56; in the assay with HEPG2 it was 3.34; in the assay with OVCAR4, 7.06.
As for `CC(C)(C)NCC(O)c1ccccc1Cl` (stereo not drawn) [Tulobuterol hydrochloride], the Euclidean distance came out at 0.975 in the assay on 786-O; 0.768 in the assay on A549; 0.82 in the assay on DU145; 0.711 in the assay with FB; 0.75 in the assay with HEPG2; 1.75 in the assay with OVCAR4.
Regarding `CCCN1C[C@H](CSC)C[C@@H]2c3cccc4[nH]cc(c34)C[C@H]21` [Pergolide Mesylate], the Euclidean distance with 786-O worked out at 1.01; in the assay with A549, 1.03; in the assay on DU145, 1.06; in the assay with FB, 0.928; in the assay on HEPG2, 0.589; in the assay with OVCAR4, 1.71.
Turning to `C[C@H]1CC(=O)C[C@@H]2CC[C@H]3[C@@H]4CC[C@H](O)[C@@]4(C)CC[C@@H]3[C@]21C` [Mesterolone], the Euclidean distance worked out at 1.38 in the assay with 786-O; 1.27 in the assay with A549; 1.33 in the assay on DU145; 1.08 in the assay with FB; 0.446 in the assay with HEPG2; 0.883 in the assay on OVCAR4.
`O=P(O)(NCCCl)NCCCl` [Palifosfamide]: the Euclidean distance in the assay with 786-O was 1.23; in the assay with A549, 0.923; with DU145, 1.53; with FB, 1.11; in the assay on HEPG2 it was 0.698; with OVCAR4, 1.21.
On to `C=C1C[C@@H]2[C@H](CC[C@]3(C)C(=O)CC[C@@H]23)[C@@]2(C)C=CC(=O)C=C12` [Exemestane], for which the Euclidean distance with 786-O worked out at 1.7; in the assay on A549, 1.06; in the assay with DU145 it was 0.488; with FB, 1; in the assay on HEPG2 it was 0.7; with OVCAR4, 1.37.
Turning to `Oc1cc(Cl)ccc1Oc1ccc(Cl)cc1Cl` [Triclosan], the Euclidean distance was determined as 0.695 in the assay on 786-O; 0.668 in the assay on A549; 0.877 in the assay with DU145; 1.15 in the assay with FB; 0.546 in the assay on HEPG2; 1.07 in the assay on OVCAR4.
In the case of `CC[C@H](C)[C@H]1O[C@]2(C=C[C@@H]1C)C[C@@H]1C[C@@H](C/C=C(\C)[C@@H](O[C@H]3C[C@H](OC)[C@@H](O[C@H]4C[C@H](OC)[C@@H](O)[C@H](C)O4)[C@H](C)O3)[C@@H](C)/C=C/C=C3\CO[C@@H]4[C@H](O)C(C)=C[C@@H](C(=O)O1)[C@]34O)O2.CO[C@H]1C[C@H](O[C@H]2[C@H](C)O[C@@H](O[C@@H]3/C(C)=C/C[C@@H]4C[C@@H](C[C@]5(C=C[C@H](C)[C@@H](C(C)C)O5)O4)OC(=O)[C@@H]4C=C(C)[C@@H](O)[C@H]5OC/C(=C\C=C\[C@@H]3C)[C@]54O)C[C@@H]2OC)O[C@@H](C)[C@@H]1O` [Avermectin B1], the Euclidean distance was 1.43 in the assay with 786-O; 2.77 in the assay on A549; 1.59 with DU145; 1.1 in the assay with FB; 1.38 with HEPG2; 1.76 in the assay with OVCAR4.
For `CCC1(c2ccc(N)cc2)CCC(=O)NC1=O` (stereo not drawn) [Aminoglutethimide], the Euclidean distance came to 1.19 in the assay with 786-O; 0.545 in the assay on A549; 0.574 in the assay with DU145; 1.37 with FB; 0.54 with HEPG2; 1.67 in the assay with OVCAR4.
On to `N=C(N)NN` [Aminoguanidine hydrochloride], for which the Euclidean distance in the assay with 786-O was 0.96; in the assay on A549 it was 1.11; in the assay on DU145, 0.602; in the assay with FB, 0.888; in the assay with HEPG2, 0.598; with OVCAR4, 0.998.
Regarding `COC(=O)C[C@](O)(CCC(C)(C)O)C(=O)O[C@@H]1C(OC)=C[C@]23CCCN2CCc2cc4c(cc2[C@H]13)OCO4` [Harringtonine], the Euclidean distance in the assay on 786-O stood at 3.42; in the assay with A549, 3.22; in the assay on DU145, 4.37; in the assay with FB it was 3.78; in the assay on HEPG2, 3.46; with OVCAR4 it was 3.73.
With `O=P1(N(CCCl)CCCl)NCCCO1` (stereo not drawn) [Cyclophosphamide Monohydrate], the Euclidean distance was found to be 1.18 in the assay on 786-O; 0.863 in the assay on A549; 1.62 in the assay on DU145; 0.969 in the assay on FB; 2.05 in the assay on HEPG2; 1.07 with OVCAR4.
Consider `COC1=C[C@@H]2[C@@H]3Cc4ccc(OC)c(O)c4[C@]2(CCN3C)CC1=O` [Sinomenine hydrochloride], for which the Euclidean distance in the assay on 786-O was 0.472; in the assay on A549, 0.883; in the assay with DU145, 1.1; in the assay with FB, 1.15; with HEPG2 it was 0.751; in the assay with OVCAR4, 0.824.
Regarding `CC(=O)[C@H]1CC[C@H]2[C@@H]3CC[C@H]4C[C@H](O)CC[C@]4(C)[C@H]3CC[C@]12C` [Allopregnanolone], the Euclidean distance in the assay on 786-O was 0.735; in the assay with A549, 0.818; with DU145 it was 1.1; in the assay with FB it was 1.22; in the assay with HEPG2, 0.709; in the assay on OVCAR4, 1.64.
For the molecule `C=CCN1C[C@H](C(=O)N(CCCN(C)C)C(=O)NCC)C[C@@H]2c3cccc4[nH]cc(c34)C[C@H]21` [Cabergoline], the Euclidean distance in the assay on 786-O is 1.45; in the assay on A549, 0.993; with DU145, 1.12; with FB, 1.34; in the assay with HEPG2 it was 0.928; in the assay on OVCAR4, 1.3.
Regarding `Cc1sc2c(c1C)C(c1ccc(Cl)cc1)=N[C@@H](CC(=O)OC(C)(C)C)c1nnc(C)n1-2`, the Euclidean distance with 786-O stood at 3.44; with A549, 2.14; in the assay on DU145, 2.03; with FB, 3.52; with HEPG2 it was 1.96; in the assay with OVCAR4 it was 1.96.
As to `NC(=O)CN1CC(c2ccccc2)CC1=O` (stereo not drawn) [Phenylpiracetam], the Euclidean distance with 786-O amounted to 1.05; in the assay on A549, 1.45; in the assay on DU145, 0.789; in the assay on FB, 0.956; in the assay on HEPG2 it was 0.413; with OVCAR4, 1.3.
For `c1cc2c(cc1[C@H]1OC[C@H]3[C@@H]1CO[C@@H]3c1ccc3c(c1)OCO3)OCO2` [Sesamin], the Euclidean distance in the assay on 786-O stood at 1.03; in the assay on A549 it was 0.791; with DU145 it was 0.678; with FB, 1.13; in the assay on HEPG2 it was 2.07; with OVCAR4, 1.1.
`Cc1ccc2c(c1)[C@]13CCCC[C@@H]1[C@H](C2)N(C)CC3` [Dimemorfan phosphate]: the Euclidean distance was 1.28 in the assay with 786-O; 1.25 with A549; 1.36 with DU145; 3.6 in the assay on FB; 2.34 in the assay with HEPG2; 1.19 with OVCAR4.
On to `C=C[C@H]1CN2CC[C@H]1C[C@H]2[C@H](O)c1ccnc2ccccc12` [Cinchonidine], for which the Euclidean distance is 1.49 with 786-O; 0.828 with A549; 1.16 with DU145; 1.09 with FB; 0.521 with HEPG2; 1.1 in the assay on OVCAR4.
Turning to `NC[C@H](CC(=O)O)c1ccc(Cl)cc1` [(R)-baclofen], the Euclidean distance came to 1.58 in the assay with 786-O; 1.05 in the assay on A549; 0.675 in the assay with DU145; 1.01 in the assay on FB; 0.87 in the assay on HEPG2; 1.1 with OVCAR4.
As to `CCCCCc1cc(O)cc(O)c1` [Olivetol], the Euclidean distance stood at 1.12 in the assay with 786-O; 0.742 in the assay with A549; 0.801 with DU145; 0.7 in the assay on FB; 0.393 with HEPG2; 0.946 in the assay with OVCAR4.
With `C=CC1CN2CCC1CC2C(O)c1ccnc2ccccc12` (stereo not drawn), the Euclidean distance is 1.34 in the assay on 786-O; 0.884 with A549; 1.11 in the assay on DU145; 0.875 with FB; 0.638 in the assay on HEPG2; 1.13 in the assay with OVCAR4.
